Experimental findings from ChEMBL document CHEMBL4513149, “CO-ADD screening of MMV (CH) - MMV compounds” (2021) are described below.

Entries with a potency or affinity are not part of this list.

In one test the test system is Staphylococcus aureus. The note with it: Concentration 20 uM; ASSAY_TEST Inhibition of Bacterial Growth; detection method Absorption (OD600); MEDIA CAMHB; plate type 384well; NBS; CORNING #3640; time 18 hr.
Another test relates to Escherichia coli. The note with it: Concentration 20 uM; ASSAY_TEST Inhibition of Bacterial Growth; detection method Absorption (OD600); MEDIA CAMHB; plate type 384well; NBS; CORNING #3640; time 18 hr.

With `COc1cccc(OC)c1C(=O)Nc1ccc(Cl)c(-c2nc3ccccc3s2)c1`, the results for the Inhibition in the test with Staphylococcus aureus and in the test with Escherichia coli were 3.55% and -2.89%, respectively.
Regarding `C[C@H](C(N)=O)N1CCCC[C@@H]1c1ccc(OCc2cccc(F)c2)cc1`, the Inhibition with Staphylococcus aureus is given as 12.73%; in the test on Escherichia coli, 2.14%.
On the same counts, the results for `Cc1cc(OCC(=O)NCc2ccccc2)c2cc(Br)ccc2n1` are 11.48% and 7.85%.
As to `COc1ccc(Nc2ccccc2NC(=O)c2ccc(O)nc2)cc1`, the Inhibition in the test with Staphylococcus aureus is reported as 8.88%; with Escherichia coli, -4.3%.
As for `Cc1nn(C(=O)Nc2cccc(C(F)(F)F)c2)c(C)c1Sc1ncccn1`, the Inhibition in the test with Staphylococcus aureus was determined as 14.85%; in the test with Escherichia coli it was 7.79%.
Take `NCCC(O)C(=O)N[C@@H]1C[C@H](N)[C@@H](OC2O[C@H](CN)[C@@H](O)[C@H](O)[C@H]2O)[C@H](O)C1OC1O[C@H](CO)[C@@H](O)[C@H](N)[C@H]1O.O=S(=O)(O)O.O=S(=O)(O)O` (some centres undefined): the Inhibition with Staphylococcus aureus was 14.32%; with Escherichia coli, 11.24%.
The corresponding values for `FC(F)(F)c1ccc(N(c2cccnc2)C2CCN(c3ccc(C(F)(F)F)cn3)CC2)cc1` are 14.25% and 5.86%.
On the same counts, the results for `Cc1c[nH]c(CCNC(=O)c2cc(-c3ccc(Cl)cc3)cs2)n1` are 25.33% and 10.78%.
With `CCN(CC)CCCCCCNc1cc(OC)cc2c(C)ccnc12.Cc1ccc(S(=O)(=O)O)cc1`, the Inhibition is given as 18.42% in the test on Staphylococcus aureus and 7.48% in the test with Escherichia coli.
As for `COc1cc(NC(=O)Cc2nn(C)c(=O)c3ccccc23)ccc1Cl`, the Inhibition stood at 23.8% in the test with Staphylococcus aureus and 11.61% in the test with Escherichia coli.
The corresponding values for `CCOc1ccc2cc(-c3nn(CC4CCN(C)CC4)c4ncnc(N)c34)ccc2c1.Cl` are 18.54% and 8.02%.
Take `CNC(=O)C1Cc2ccccc2N1C(=O)Cc1ccc(F)cc1` (centres undefined): the Inhibition was 16.81% in the test with Staphylococcus aureus and 5.31% in the test with Escherichia coli.
For `COc1ccccc1CNC(=O)c1cc(C2CC2)nc2c1cnn2C(C)C`, the Inhibition was 13.79% with Staphylococcus aureus and -2.58% in the test with Escherichia coli.
As to `COc1ccc(Cn2cnc3c(-c4ccco4)nc(Cl)nc32)cc1`, the Inhibition in the test on Staphylococcus aureus is given as 20.69%; with Escherichia coli, 10.18%.
`CN(C)c1cc(NC(=O)Nc2ccccc2)c2ccccc2n1`: the Inhibition stood at 12.79% in the test on Staphylococcus aureus and 6.08% in the test with Escherichia coli.
For `N=C(N)c1ccc(-c2cc(-c3ccccc3)on2)cc1`, the Inhibition is recorded as 23.63% in the test with Staphylococcus aureus and 12.9% in the test on Escherichia coli.
`CN1CCN(c2nccc3[nH]c(-c4cccc(F)c4)cc23)CC1`: the results for the Inhibition in the test on Staphylococcus aureus and in the test on Escherichia coli were 12.79% and 3.68%, respectively.
`C[C@]1(O)C[C@@H](c2nc(-c3ccc4ccc(-c5ccccc5)nc4c3)c3c(N)nccn32)C1` [LINSITINIB]: the Inhibition with Staphylococcus aureus is listed as 13.39%; in the test with Escherichia coli, 6.95%.
For the molecule `COc1ccc(CN2CCOc3ccc(C(C)(O)CN(C)C)cc3C2)cc1C` (centres undefined), the Inhibition was 19.53% in the test with Staphylococcus aureus and 9.29% with Escherichia coli.
Take `O=C(CCC1CCCCC1)Nc1cccc(-c2nnc(-c3ccco3)o2)c1`: the values for the Inhibition with Staphylococcus aureus and with Escherichia coli were 8.68% and 8.91%, respectively.
On the same counts, the results for `CC(=O)N(CCN(C(=O)c1ccc(F)cc1)c1ccccc1)c1ccccc1` are 12.64% and 5.32%.
For the molecule `O=C(NC1=NCCS1)c1sc2cc(F)ccc2c1Cl`, the results for the Inhibition in the test with Staphylococcus aureus and with Escherichia coli were 2.69% and -4.46%, respectively.
`CCc1ccccc1-n1c(C)cn2c3c(=O)n(C(C(=O)OC)C(C)C)c(=O)n(C)c3nc12` (centres undefined): the figures for the Inhibition in the test on Staphylococcus aureus and with Escherichia coli were 5.27% and 7.91%, respectively.
`O=C(NCc1nnc2n1CCCCC2)c1ccc(-c2ccc(F)cc2)o1`: the figures for the Inhibition in the test with Staphylococcus aureus and in the test with Escherichia coli were 15.64% and 7.05%, respectively.
Take `CC(=O)Nc1ccc(-c2noc(CC3CCCN(Cc4cccc(F)c4C)C3)n2)cc1` (centres undefined): the Inhibition in the test on Staphylococcus aureus was 14.07%; in the test on Escherichia coli, 3.97%.
Turning to `CN1CCN(c2cc(-c3ccc(F)cc3)nc(-c3ccncc3)n2)CC1`, the Inhibition in the test on Staphylococcus aureus is reported as 17.93%; in the test on Escherichia coli it was -5.05%.
`O=C(NC1CC1)c1ccc(CSCc2ccccc2Cl)o1`: the Inhibition with Staphylococcus aureus is 11.19%; in the test with Escherichia coli, -1.44%.
On the same counts, the results for `Nc1ncnc2c1c(-c1cnc3ccccc3c1)nn2CC1CCNCC1` are 3.94% and -4.76%.
The corresponding values for `CCCCc1ccc(C(=O)Nc2nccc3ccccc23)nc1` are 5.7% and -0.87%.
In the case of `COc1cc(OC)cc(C(=O)NCC2Cc3cc(Cl)cc(-c4ccncc4)c3O2)c1` (centres undefined), the Inhibition is given as 16.01% in the test with Staphylococcus aureus and 10.63% in the test on Escherichia coli.
On the same counts, the results for `Brc1c(-c2ccc3c(c2)OCO3)nc2ncccn12` are 14.85% and 5.08%.
In the case of `O=C(N[C@H](Cc1ccccc1)C(=O)Nc1ccccc1N1CCOCC1)c1cccs1`, the Inhibition in the test with Staphylococcus aureus stood at 14.16%; in the test on Escherichia coli, 8.05%.
On to `CCC(C)NC(=O)c1ccc(NC(=O)C2(c3ccccc3)CCCC2)cc1` (centres undefined), for which the Inhibition in the test with Staphylococcus aureus is recorded as 13.32%; in the test with Escherichia coli it was -4.39%.
In the case of `CC1CCCN(C(=O)C(C)Nc2cc(Cl)ccc2N2CCOCC2)C1` (centres undefined), the Inhibition in the test with Staphylococcus aureus turned out to be 20.88%; in the test with Escherichia coli it was 9.44%.
For the molecule `COc1ccc(-c2nn(C(C)C)c3ncnc(N)c23)cc1OC`, the Inhibition in the test with Staphylococcus aureus was 14.97%; with Escherichia coli it was -0.52%.
With `Nc1nccc2ccc(Oc3ccncc3)cc12`, the results for the Inhibition with Staphylococcus aureus and in the test on Escherichia coli were 12.81% and 7.44%, respectively.
With `c1ccc(Oc2ccc(-c3cncc(-c4ccc5[nH]ccc5c4)n3)cc2)cc1`, the Inhibition in the test with Staphylococcus aureus is reported as 11.46%; with Escherichia coli it was 11.21%.
On the same counts, the results for `Cc1ccc2[nH]c3c(NCCN(C)C)ncnc3c2c1` are 20.13% and 7.48%.
In the case of `Cl.Cn1ccnc1CNCCS(=O)(=O)c1cccc(Nc2ccc(-c3cccc(F)c3)cn2)c1`, the figures for the Inhibition in the test on Staphylococcus aureus and in the test with Escherichia coli were 24.8% and 8.19%, respectively.
On to `COc1ccc(Cl)cc1NC(=O)CN(C)C(=O)c1cnn(-c2ccccc2)n1`, for which the Inhibition in the test on Staphylococcus aureus is reported as 8.96%; in the test with Escherichia coli, -2.51%.
Consider `O=C(Nc1ccc(F)c(-c2nc3cc(-c4ccccc4)cnc3[nH]2)c1)N1CCCC1`, for which the Inhibition is recorded as 13.16% in the test on Staphylococcus aureus and -0.3% in the test on Escherichia coli.
The corresponding values for `CC1=Nc2ccc(Cl)cc2C(O)(c2ccc(C)cc2)N1CCN1CCCCC1` (centres undefined) are 19.52% and 11.5%.
As for `Cc1cc(C)c2cc(C(=O)NC3CCCCCCC3)[nH]c2c1`, the Inhibition with Staphylococcus aureus was found to be 16.44%; with Escherichia coli, 7.15%.
On the same counts, the results for `CC1=Nc2ccc(Cl)cc2C(c2ccccc2)N1CCNC(=O)CN(C)C` (centres undefined) are 20.65% and 6.95%.
On the same counts, the results for `Nc1nccc2ccc(-c3ccc4nccn4c3)cc12` are 24.43% and 1.05%.
The corresponding values for `CN1CCCC1CCO[C@](C)(c1ccccc1)c1ccc(Cl)cc1.O=C(O)/C=C/C(=O)O` (some centres undefined) are 18.42% and 10.75%.
`Cc1ccc(NC(=O)CC2COc3ccccc3O2)cc1Cl` (centres undefined): the values for the Inhibition with Staphylococcus aureus and with Escherichia coli were 15.28% and 6.03%, respectively.
For the molecule `Nc1ncnc2[nH]nc(Cc3cccc4ccccc34)c12`, the Inhibition in the test on Staphylococcus aureus amounted to 12.91%; in the test on Escherichia coli, 7.05%.
For the molecule `COc1ccc(-c2cnc3cnc(-c4cccc(OC(C)C)c4)cn23)cc1`, the values for the Inhibition in the test on Staphylococcus aureus and with Escherichia coli were 6.79% and 4.77%, respectively.
Consider `Cc1cc(C)nc(-n2nc(C)cc2Nc2ccccc2)n1`, for which the Inhibition in the test on Staphylococcus aureus amounted to 9.46%; in the test with Escherichia coli it was 5.87%.
Turning to `CC(Oc1cccc(Cl)c1)C(=O)Nc1ccc2oc(-c3ccncc3)nc2c1` (centres undefined), the Inhibition with Staphylococcus aureus was found to be 60.53%; in the test on Escherichia coli it was 7.3%.
Turning to `CCOc1ccccc1NC(C)C(=O)Nc1cc(C(F)(F)F)ccc1N1CCOCC1` (centres undefined), the figures for the Inhibition in the test on Staphylococcus aureus and with Escherichia coli were 15.12% and 7.27%, respectively.
As to `Cc1ccc(S(=O)(=O)n2cc(-c3ccnc(N)c3)c3cc(Br)cnc32)cc1`, the Inhibition is recorded as 9.7% in the test with Staphylococcus aureus and -3.65% in the test on Escherichia coli.
As to `Cc1cccc(NC(=O)c2cc(S(=O)(=O)N(C)c3ccc(F)cc3)ccc2Cl)n1`, the values for the Inhibition in the test on Staphylococcus aureus and in the test on Escherichia coli were 12.32% and 7.88%, respectively.
Consider `O=C(C(Cc1c[nH]c2ccccc12)NS(=O)(=O)c1ccc(Cl)cc1)N1CCCCC1` (centres undefined), for which the Inhibition is recorded as 2.32% in the test on Staphylococcus aureus and 4.17% with Escherichia coli.
Take `Cc1ccc(C(=O)Nc2ccc(S(=O)(=O)O)c3cc(S(=O)(=O)O)cc(S(=O)(=O)O)c23)cc1NC(=O)c1cccc(NC(=O)Nc2cccc(C(=O)Nc3cc(C(=O)Nc4ccc(S(=O)(=O)O)c5cc(S(=O)(=O)O)cc(S(=O)(=O)O)c45)ccc3C)c2)c1` [SURAMIN]: the results for the Inhibition with Staphylococcus aureus and in the test on Escherichia coli were 23.13% and 7.96%, respectively.
Take `CC(C)C(NC(=O)Cc1cccc2ccccc12)C(=O)Nc1cccc(C#N)c1` (centres undefined): the figures for the Inhibition in the test on Staphylococcus aureus and in the test on Escherichia coli were 17.14% and 6.32%, respectively.
